B1: PhoQ; a variant is named by its letters at X, in order, P23837 (parent)
chain: MKKLLRLFFPLSLRVRFLLATAAVVLVLSLAYGMVALIGYSVSFDKTTFRLLRGESNLFYTLAKWENNKLHVELPENIDKQSPTMTLIYDENGQLLWAQRDVPWLMKMIQPDWLKSNGFHEIEADVNDTSLLLSGDHSIQQQLQEVREDDDDAEMTHSVAVNVYPATSRMPKLTIVVVDTIPVELKSSYMVWSWFIYVLSANLLLVIPLLWVAAWWSLRPIEALAKEVRELEEHNRELLNPATTRELTSLVRNLNRLLKSERERYDKYRTTLTDLTHSLKTPLXXLQXXLRSLRSEKMSVSDAEPVMLEQISRISQQIGYYLHRASMRGGTLLSRELHPVAPLLDNLTSALNKVYQRKGVNISLDISPEISFVGEQNDFVEVMGNVLDNACKYCLEFVEISARQTDEHLYIVVEDDGPGIPLSKREVIFDRGQRVDTLRPGQGVGLAVAREITEQYEGKIVAGESMLGGARMEVIFGRQHSAPKDE

Whole data set: some 140,000 sequences, median “enrichment ratio after two sorts for PhoP signalling” near 0, cut for the highest 2% near 11. This is one part of a sample in which the highest values are shown more often than they occur.

This test covers variants of B1. Description: enrichment ratio after two sorts for PhoP signalling (ratio (wild type AVST 3.29)); higher = more functional. Particulars: with PhoP (E. coli).
With DFCK, the enrichment ratio is not above 0.25.

Take IFAG: the enrichment ratio is not above 0.25.

As to ECNL, the enrichment ratio was not above 0.25.

In the case of KFQG, the enrichment ratio was not above 0.25.

Take GWTL: the enrichment ratio was not above 0.25.

As to DYTL, the enrichment ratio was not above 0.25.

For YESY, the enrichment ratio is not above 0.25.

RHIC: the enrichment ratio stood at 0.278.

As to ATKV, the enrichment ratio is not above 0.25.

Take IHFF: the enrichment ratio was not above 0.25.

YYCV: the enrichment ratio was not above 0.25.

Regarding TMCI, the enrichment ratio was 12.4.

With DMCT, the enrichment ratio was not above 0.25.

Turning to TMCA, the enrichment ratio worked out at 8.5.

With TMCK, the enrichment ratio turned out to be 3.91.

As to TMCT, the enrichment ratio was found to be 19.5.

Turning to NMCT, the enrichment ratio was not above 0.25.

For the variant YSWE, the enrichment ratio was not above 0.25.

Consider AFNE, for which the enrichment ratio was not above 0.25.

For WHNP, the enrichment ratio was not above 0.25.

Regarding SEAG, the enrichment ratio is 12.1.

As to KYAG, the enrichment ratio was not above 0.25.

In the case of SFAG, the enrichment ratio turned out to be 0.768.

Regarding SAAG, the enrichment ratio was 14.1.

Take DPAG: the enrichment ratio was not above 0.25.

SPAG: the enrichment ratio is not above 0.25.

For SQAG, the enrichment ratio was 25.9.

In the case of SAVG, the enrichment ratio is 0.763.

On to STAG, for which the enrichment ratio was 9.55.

Consider RRVI, for which the enrichment ratio was not above 0.25.

For FDPS, the enrichment ratio is not above 0.25.

On to DHTW, for which the enrichment ratio is not above 0.25.

As for SYMG, the enrichment ratio is 12.5.

As to DPMG, the enrichment ratio is not above 0.25.

For the variant SYHG, the enrichment ratio is not above 0.25.

As to SQMG, the enrichment ratio was 20.8.

Consider SYIG, for which the enrichment ratio amounted to 11.3.

For KYIG, the enrichment ratio is not above 0.25.

In the case of SYEG, the enrichment ratio was not above 0.25.

Turning to SDIG, the enrichment ratio was not above 0.25.

For STMG, the enrichment ratio is 9.85.

For WYLE, the enrichment ratio was not above 0.25.

On to LKTQ, for which the enrichment ratio is not above 0.25.

Consider HHMC, for which the enrichment ratio is not above 0.25.

In the case of FFEW, the enrichment ratio was not above 0.25.

As for SADI, the enrichment ratio is not above 0.25.

Regarding SNGG, the enrichment ratio worked out at 7.77.

On to TNLA, for which the enrichment ratio turned out to be 8.08.

For RGND, the enrichment ratio is not above 0.25.

For IQNG, the enrichment ratio was not above 0.25.

NQNG: the enrichment ratio was not above 0.25.

In the case of PGNG, the enrichment ratio was not above 0.25.

As to AQNG, the enrichment ratio stood at 28.2.

Consider NGNG, for which the enrichment ratio was not above 0.25.

As to TGNG, the enrichment ratio stood at 23.3.

VKSA: the enrichment ratio was not above 0.25.

As for NIRT, the enrichment ratio is not above 0.25.

As to AVYH, the enrichment ratio worked out at 0.253.

In the case of INLE, the enrichment ratio was not above 0.25.

In the case of GMTL, the enrichment ratio worked out at 15.2.

In the case of LTTL, the enrichment ratio was not above 0.25.

As to KYTL, the enrichment ratio was not above 0.25.

Regarding SRTL, the enrichment ratio was determined as 0.897.

As for SITL, the enrichment ratio was 18.5.

With SSTL, the enrichment ratio turned out to be 14.

As for GVTL, the enrichment ratio worked out at 8.09.

For FVTL, the enrichment ratio came out at 1.5.

Consider DITL, for which the enrichment ratio was not above 0.25.

Turning to SFTL, the enrichment ratio is 1.44.

Take TTTL: the enrichment ratio came to 13.4.

For the variant CTTL, the enrichment ratio was not above 0.25.

Regarding MWFH, the enrichment ratio was not above 0.25.

In the case of PGWI, the enrichment ratio is not above 0.25.

As to ESFA, the enrichment ratio was not above 0.25.

With HNYP, the enrichment ratio is not above 0.25.

Take MKHE: the enrichment ratio is not above 0.25.

On to GLGE, for which the enrichment ratio is not above 0.25.

For the variant GQQP, the enrichment ratio is not above 0.25.

For the variant FLMS, the enrichment ratio is not above 0.25.

Turning to ANVH, the enrichment ratio is not above 0.25.

Turning to SNTL, the enrichment ratio came out at 14.6.

On to WNTL, for which the enrichment ratio is not above 0.25.

Take TNTL: the enrichment ratio came out at 14.

For IQTL, the enrichment ratio is not above 0.25.

Take FQTL: the enrichment ratio worked out at 1.49.

Regarding GNTL, the enrichment ratio came out at 6.85.

With SQTL, the enrichment ratio turned out to be 12.3.

Consider MNTL, for which the enrichment ratio stood at 3.28.

Turning to FTTL, the enrichment ratio was 3.67.

Take GTTL: the enrichment ratio came to 11.7.

For TWTL, the enrichment ratio was not above 0.25.

As for QCRR, the enrichment ratio is not above 0.25.

As to NVGP, the enrichment ratio is not above 0.25.

As for SGTL, the enrichment ratio was 7.51.

With WPCQ, the enrichment ratio is not above 0.25.

Take HKKN: the enrichment ratio is not above 0.25.

Take PVRE: the enrichment ratio was not above 0.25.

NYRG: the enrichment ratio was not above 0.25.

PLTL: the enrichment ratio was not above 0.25.

KFTL: the enrichment ratio is not above 0.25.

Regarding VCTL, the enrichment ratio came to 6.03.

As for KCTL, the enrichment ratio is not above 0.25.

As to WLTL, the enrichment ratio worked out at 0.379.

As for SCTL, the enrichment ratio was determined as 14.2.

For the variant TCTL, the enrichment ratio is 20.7.

Regarding SLTL, the enrichment ratio turned out to be 15.2.

For SVTL, the enrichment ratio came out at 12.2.

As for FCTL, the enrichment ratio is not above 0.25.

With SVWL, the enrichment ratio is not above 0.25.

In the case of EAPT, the enrichment ratio was not above 0.25.

Regarding TVGM, the enrichment ratio worked out at 10.4.

On to MWTK, for which the enrichment ratio is not above 0.25.

Take AEKL: the enrichment ratio is not above 0.25.

As to ARYC, the enrichment ratio was not above 0.25.

As for ESWQ, the enrichment ratio is not above 0.25.

For HSSR, the enrichment ratio was not above 0.25.

As to LRFQ, the enrichment ratio was not above 0.25.

FLTL: the enrichment ratio stood at 0.273.

Regarding NETL, the enrichment ratio was not above 0.25.

As to TLTL, the enrichment ratio was determined as 14.1.

With ITTL, the enrichment ratio turned out to be 0.464.

For the variant YTTL, the enrichment ratio was 3.18.

Consider QETL, for which the enrichment ratio was not above 0.25.

Regarding SETL, the enrichment ratio came to 14.8.

Regarding VLTL, the enrichment ratio amounted to 3.19.

With STTL, the enrichment ratio amounted to 16.6.

Take MHRQ: the enrichment ratio is not above 0.25.

Turning to GSPC, the enrichment ratio was not above 0.25.

On to QHLF, for which the enrichment ratio was not above 0.25.

For the variant RLFC, the enrichment ratio was not above 0.25.

Regarding NYDD, the enrichment ratio is not above 0.25.

As to RDCN, the enrichment ratio was not above 0.25.

Consider EACS, for which the enrichment ratio was not above 0.25.

Turning to MLAN, the enrichment ratio was not above 0.25.

As for MEYQ, the enrichment ratio is not above 0.25.

Take MCYQ: the enrichment ratio was 17.2.

As to MLYD, the enrichment ratio is not above 0.25.

Turning to NCYQ, the enrichment ratio is not above 0.25.

KCYQ: the enrichment ratio is not above 0.25.

With MLYQ, the enrichment ratio worked out at 18.8.

MADQ: the enrichment ratio was not above 0.25.

In the case of VHFE, the enrichment ratio is not above 0.25.

Turning to ESLL, the enrichment ratio came out at 0.525.

In the case of ELNQ, the enrichment ratio is not above 0.25.

In the case of GIML, the enrichment ratio was 8.24.

As for YNSK, the enrichment ratio was not above 0.25.

For TNML, the enrichment ratio amounted to 1.41.

As to VGML, the enrichment ratio was determined as 8.33.

As for GGML, the enrichment ratio is 15.7.

Turning to MNML, the enrichment ratio came to 24.9.

On to GNML, for which the enrichment ratio turned out to be 12.2.

As for GQML, the enrichment ratio was determined as 7.95.

In the case of LNML, the enrichment ratio turned out to be 2.48.

Take MNMI: the enrichment ratio was 4.

Take YNML: the enrichment ratio worked out at 13.9.

Take YNNL: the enrichment ratio is not above 0.25.

With SKFF, the enrichment ratio is not above 0.25.

As to ALTN, the enrichment ratio worked out at 7.81.

For the variant SRAG, the enrichment ratio was not above 0.25.

Take IRNN: the enrichment ratio was not above 0.25.

KMTD: the enrichment ratio was not above 0.25.

DIIE: the enrichment ratio is not above 0.25.

In the case of HEPC, the enrichment ratio was not above 0.25.

As for YNTI, the enrichment ratio is not above 0.25.

For the variant GRQY, the enrichment ratio was not above 0.25.

HGML: the enrichment ratio was determined as 21.6.

As for MVCL, the enrichment ratio stood at 4.31.

For HFML, the enrichment ratio was not above 0.25.

Turning to TGML, the enrichment ratio turned out to be 12.2.

For the variant MVML, the enrichment ratio came to 11.9.

Turning to MVPL, the enrichment ratio was not above 0.25.

Consider RGML, for which the enrichment ratio is not above 0.25.

VNML: the enrichment ratio was found to be 14.6.

With VNSK, the enrichment ratio was not above 0.25.

For the variant VNNL, the enrichment ratio is not above 0.25.

Regarding NGML, the enrichment ratio is not above 0.25.

For the variant HIML, the enrichment ratio was not above 0.25.

For the variant YQHI, the enrichment ratio was not above 0.25.

On to FWLA, for which the enrichment ratio is not above 0.25.

With TCLH, the enrichment ratio worked out at 1.39.

Turning to SHYK, the enrichment ratio was not above 0.25.

On to DMSQ, for which the enrichment ratio was not above 0.25.

Consider IDIQ, for which the enrichment ratio was not above 0.25.

Consider RRTP, for which the enrichment ratio is not above 0.25.

On to MAIN, for which the enrichment ratio was not above 0.25.

Take GTWQ: the enrichment ratio is not above 0.25.

In the case of EFQI, the enrichment ratio was not above 0.25.

PVML: the enrichment ratio is not above 0.25.

With GYML, the enrichment ratio was not above 0.25.

Consider GCML, for which the enrichment ratio is 3.33.

Regarding FGML, the enrichment ratio turned out to be 22.9.

With QGML, the enrichment ratio is 6.23.

As for GTML, the enrichment ratio came to 12.6.

As for PWML, the enrichment ratio is not above 0.25.

On to GVML, for which the enrichment ratio was 13.4.

Turning to FGDL, the enrichment ratio was not above 0.25.

The values above are taken from a collection of fitness landscapes (doi:10.1126/science.1257360).
